A selection: hits, their analogues and other compounds. The true share with any hit is near 4.6%.
hgDAF-12 ag – activates the H. glycines DAF-12 receptor ligand-binding domain; AID 687014; activation, % at 6.8 µM; 370,000 tested, 1.8% active; HEK293 GAL4-hgDAF12 UAS-luciferase reporter, agonist luminescence; normalized to butyrate control;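 active = activation above a cutoff set at the mean of all screened compounds plus 3 SD, cut at about 10% in these data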
Wee1 stabilizer – blocks degradation of human Wee1 kinase | HeLa Luc-Wee1K328M stability, luciferase luminescence; 100% = proteasome inhibitor MG132 effect | AID 1321 | reporter increase, % at 5 µM | 220,000 tested, 1.2% active | P30291;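 active = activation above the mean of all tested compounds plus 3 SD, set per screening run, cut at about 8.8% in these data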;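 also: cells exposed to compound for 20 h before luminescence read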
Target sequence (P30291 whole entry K328M): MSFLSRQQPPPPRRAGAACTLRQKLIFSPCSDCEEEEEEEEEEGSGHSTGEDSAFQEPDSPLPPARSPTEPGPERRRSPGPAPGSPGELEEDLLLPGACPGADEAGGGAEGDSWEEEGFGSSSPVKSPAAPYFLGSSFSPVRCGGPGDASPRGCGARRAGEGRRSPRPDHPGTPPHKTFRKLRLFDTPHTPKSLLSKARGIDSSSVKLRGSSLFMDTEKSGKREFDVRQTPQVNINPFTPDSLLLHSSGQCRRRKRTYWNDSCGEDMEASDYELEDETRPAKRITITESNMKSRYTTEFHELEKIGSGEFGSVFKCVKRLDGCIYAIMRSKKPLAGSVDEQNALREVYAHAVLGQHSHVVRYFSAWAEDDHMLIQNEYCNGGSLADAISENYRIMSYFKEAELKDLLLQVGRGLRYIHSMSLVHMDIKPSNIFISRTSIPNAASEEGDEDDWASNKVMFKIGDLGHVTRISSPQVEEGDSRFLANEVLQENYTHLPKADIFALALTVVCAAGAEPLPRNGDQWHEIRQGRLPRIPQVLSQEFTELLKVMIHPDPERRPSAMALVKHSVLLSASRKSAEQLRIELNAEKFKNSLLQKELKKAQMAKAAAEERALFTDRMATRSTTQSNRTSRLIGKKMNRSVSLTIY
DAX1 inh-1 – NR0B1 (DAX1) inhibition. HEK293 Gal4-DAX1 luciferase reporter, luminescence. P51843. AID 504766. 340,000 tested, 0.99% active. inhibition, % at 6.75 µM;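 active = inhibition above the mean over all tested compounds plus 3 SD, cut at about 4.2% in these data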;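 also: inhibition shows as a rise in luminescence from relieved DAX1 repression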
DAX1 inh-2 – inhibitors of DAX1 repression of SF-1 activated StAR promoter. HEK293T StAR-luciferase reporter, SF-1/DAX-1 repression relief. inhibition, % at 6.8 µM. 370,000 tested, 1.1% active;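 active = inhibition above the mean over all tested compounds plus 3 SD, cut at about 3.6% in these data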;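 also: higher inhibition means more luminescence from relief of DAX-1 repression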
ssDAF-12 act – activates DAF-12 receptor from parasite S. stercoralis. 370,000 tested, 1% active. AID 652126. activation, % at 6.8 µM. HEK293 ssDAF-12/GRIP1 lit1-tk-luc reporter, luminescence; % of 3 µM dafachronic acid response;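 active = activation above the mean over all tested compounds plus 3 SD, cut at about 0.9% in these data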
hcDAF12 agonist – H. contortus DAF-12 activation, primary screen; HEK293 hcDAF-12 lit1-tk-luc reporter, luminescence; 0% DMSO, 100% Δ7-dafachronic acid; activation, % at 6.8 µM; 370,000 tested, 1.4% active; AID 652067;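 active = activation above the mean of all tested compounds plus 3 SD, cut at about 5.5% in these data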
Numbers stand for hits; - = inactive; . = not tested or not shown.

SMILES	hgDAF-12 ag	Wee1 stabilizer	DAX1 inh-1	DAX1 inh-2	ssDAF-12 act	hcDAF12 agonist
COc1ccc(NC(=O)c2cccc(OC(F)F)c2)cc1Cl	11	-	-	-	-	-
C=CCOc1ccc2c3c(c(=O)oc2c1)CCCC3	-	.	4.3	-	-	-
CC(=O)Nc1cccc(OCC(=O)Nc2ccccc2)c1	-	-	-	-	-	-
CCc1ccc(Oc2cc(C)nc(N)n2)cc1	11	-	-	-	-	-
c1ccc2c(c1)Cn1nc(Cc3nc4c(s3)CCCC4)nc1-2	-	-	4.4	-	-	5.7
O=C(CSCC(=O)N1CCCCC1)OCC(=O)c1c[nH]c2ccccc12	-	-	-	-	1.3	-
C[C@@H]1CN([C@@H](C)CO)C(=O)CCCn2nncc2CO[C@@H]1CN(C)C(=O)Nc1cccc(Oc2ccccn2)c1	-	.	-	-	-	-
Cc1cc(OCC(=O)OCC(=O)NC2CCS(=O)(=O)C2)ccc1Cl (centres undefined)	-	.	-	-	-	5.9
COC(=O)c1cn[nH]c1NC(=S)Nc1ccc(C)cc1Cl	-	-	-	4.2	-	-
CC(C)Cc1cc(C(=O)Nc2cccnc2)no1	-	-	-	4.4	-	-
COC(=O)CCCn1cc(CN2CC(N3CCCCC3)CS2(=O)=O)nn1 (centres undefined)	-	.	.	-	-	-
Cc1[nH]n(-c2ccccc2)c(=O)c1/C=N/N(C)c1ccccc1	-	-	-	-	1.8	-
CCCCNS(=O)(=O)CC1NCc2cc(OC)ccc21 (centres undefined)	-	.	.	-	-	-
COc1ccc(S(=O)(=O)N2CCC(C(=O)N3CCOCC3)CC2)cc1	-	-	-	-	-	-
Cc1cc(C(=O)Nc2ccc(N3CCOCC3)c(Cl)c2)c(C)o1	-	-	4.2	-	-	-
O=C(Nc1ccc(F)cc1)c1ccccc1F	-	-	-	-	-	6.3
CCN(CC)CCCN(Cc1cc2cc(OC)c(OC)cc2[nH]c1=O)C(=O)Nc1ccccc1	-	9.9	-	-	-	-
Cc1cc2c(=O)n(C)c(SCC(=O)Nc3ccccc3)nc2s1	-	.	4.8	-	-	-
Nc1ccc(N=Nc2ccccc2O)c(N)c1	-	.	.	-	1.6	-
Cc1ccc(-c2nn(-c3ccccc3)cc2/C=C2\SC(=S)N(CC(=O)O)C2=O)cc1	-	-	-	-	1.6	-
Cc1cccc(Cc2nnc(CCC(=O)N(C)CCc3ccccc3)o2)c1	11.9	.	-	-	-	-
COc1cc(/C=N/NC(N)=S)ccc1OC(=O)c1ccc(C)cc1	-	-	-	-	-	-
CC1CCC(NC(=O)CNC(=O)c2cccs2)CC1 (centres undefined)	-	.	-	4.4	-	-
COc1cc2nc(Nc3ccc(C)c(Cl)c3)nc(N)c2cc1OC	-	.	-	-	-	-
CCCCn1c(SCC(=O)NC2CC2)nc2cc(C(=O)OC)ccc2c1=O	-	.	-	-	-	-
SMILES	hgDAF-12 ag	Wee1 stabilizer	DAX1 inh-1	DAX1 inh-2	ssDAF-12 act	hcDAF12 agonist
CCc1ccc(-c2csc3ncn(CC)c(=O)c23)cc1	-	-	-	-	17.8	-
COC(=O)C(C)N1C(=O)S/C(=C\c2cc(C)n(-c3ccccn3)c2C)C1=O (centres undefined)	11	-	-	-	-	-
O=C(Cc1cccc([N+](=O)[O-])c1)Nc1ccc(C(=O)N2CCCCC2)cc1	-	.	-	-	-	-
CCOc1ccc(-n2c(COc3ccccc3)nnc2SCC(=O)Nc2ccc(OCc3ccccc3)cc2)cc1	-	.	.	-	-	-
CCCN(CCC)CCCNC(=O)CS(=O)Cc1nc(-c2ccc(OC)c(OC)c2)oc1C (centres undefined)	-	-	-	-	-	-
CN(C)S(=O)(=O)N1CCc2ccccc2C1	-	-	4.3	-	-	-
COc1ccc(NC(=O)C2(C)Cc3c(-c4cccc(C(F)(F)F)c4)ccnc3O2)cn1 (centres undefined)	-	.	.	-	-	-
O=C(NN=Cc1cccc2ccccc12)C(=O)NN=Cc1cccc2ccccc12	-	.	-	-	-	-
CCCCN1C(=O)NC(NC(=O)C2CC2)(C(F)(F)F)C1=O (centres undefined)	-	-	-	-	-	-
S=P(N1CC1)(N1CC1)N1CC1	-	.	-	-	-	-
O=C(NNC(=O)c1cnccn1)c1ccc(Cl)cc1	-	-	5.8	-	-	-
CCC1CCCCN1C(=O)c1ccc(OC2CCN(Cc3ccccn3)CC2)cc1 (centres undefined)	11	.	-	-	-	-
CCOc1cc(C(=O)NCCOC)cc(OCC)c1OCC	-	-	-	-	1.5	-
Cc1ccc(C(=O)Nc2ccccc2C(=O)O)cc1S(=O)(=O)Nc1ccc(Br)cc1	-	.	-	-	-	-
COC(=O)CNC(=O)CN1C(=O)N(c2ccccc2)C(N(O)C(=O)Nc2ccccc2)C1(C)C (centres undefined)	-	-	-	-	-	-
CC1CCCC(NC(=O)c2cccs2)C1C (centres undefined)	-	.	-	-	-	-
CCN(C(=O)COC(=O)CC1CCCCC1)c1c(N)n(Cc2ccccc2)c(=O)[nH]c1=O	-	.	-	-	-	-
CN(c1ccc(C(=O)NC2CCCCC2)cc1)S(=O)(=O)c1ccccc1	-	.	-	-	-	-
O=C1CN(c2ccccc2)C(=S)N1c1ccccc1	-	.	4.4	-	-	-
COc1ccc(OC)c(S(=O)(=O)N2CCC(C(=O)N3CCN(C4CCCCC4)CC3)CC2)c1	-	.	.	4.2	-	-
Cc1ccc(C(=O)N[C@H](C(=O)OCC(=O)NC2CCS(=O)(=O)C2)C(C)C)cc1 (some centres undefined)	-	-	-	-	1.5	-
COC(=O)c1ccc(NC(=O)C(=O)c2c[nH]c3ccccc23)cc1	-	.	-	-	1.8	6.3
O=c1c2ccccc2c(/C=N/NS(=O)(=O)c2ccccc2)c(O)n1-c1ccccn1	-	-	-	-	1.0	-
N#Cc1ccc(S(=O)(=O)N2CCCc3nc(-c4ccc(Br)cc4)ccc32)cc1	-	.	.	-	1.4	-
O=C1NC(=O)C(=O)N1	-	.	-	-	-	-
Cc1csc(NC(=O)C2CC(=O)N(c3ccc(C)c(C)c3)C2)n1 (centres undefined)	-	.	-	-	1.6	-
O=C(Nc1ccccc1Cl)C1CC(=O)n2c(nc3ccccc32)N1 (centres undefined)	-	-	.	-	-	-
Cc1ccc(S(=O)(=O)N2CCN(C(C)C(=O)NCC(C)c3ccccc3)CC2)cc1 (centres undefined)	-	.	-	-	-	-

Source: PubChem BioAssay
